For experiment [1], the system named is TRPC4 beta (transient receptor potential cation channel C4), mouse. Nature of the experiment: activators of mouse TRPC4 channel, confirmation, cell-based, Fluo4 calcium, HEK293 TRPC4beta/mu-opioid, duplicates, 10 µM (AID 2426;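 active means fluorescence ratio normalized to control raised more than 50% in primary screen plus both repeat runs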;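 on activation: percent rise of integrated ratio over buffer wells lacking compound which define 0%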). The note with it: Fluo4 calcium fluorescence, at 10 µM; stronger effect = higher value.
Experiment [2] concerns transient receptor potential cation channel C4 beta (TRPC4), mouse. The experiment is described as follows: activators of mouse TRPC4 channel, confirmation, cell-based, second round, Fluo4, HEK293 TRPC4beta/mu-opioid, 1 µM (AID 2461;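 active means primary screen active and over 50% activation in each of two duplicate runs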;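 on activation: 0% = wells without test compound as baseline of integrated fluorescence ratio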). The conditions noted are these: Fluo4 calcium fluorescence, at 1 µM; stronger effect = higher value.
In experiment [3] the test system is TRPC4 (transient receptor potential cation channel C4 beta), mouse. Nature of the experiment: positive allosteric modulators of mouse TRPC4, confirmation, cell-based, second round, Fluo-4, HEK293 TRPC4beta/mu-opioid, 1 µM (AID 2554;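 active means primary screen hit whose fluorescence ratio, in both repeats, exceeds the weak agonist control mean by 3 SD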). The note with it: DAMGO EC20, Fluo-4 calcium flux, at 1 µM; stronger effect = higher value. (Calcium flux is commonly read through the fluorescence of an indicator in the cells.)

The test system of experiment [4] is TRPC4 beta (transient receptor potential cation channel C4), mouse. Nature of the experiment: positive allosteric modulators of mouse TRPC4, confirmation, cell-based, Fluo-4, HEK293 TRPC4beta/mu-opioid (AID 2555;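 active means primary screen hit whose calcium fluorescence ratio, in both repeats, exceeds the weak agonist control mean by 3 SD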). The conditions noted are these: DAMGO EC20, Fluo-4 calcium flux, at 10 µM; stronger effect = higher value.
Experiment [5] concerns the target Short transient receptor potential channel 4 (Mus musculus) (UniProt Q9QUQ5). Nature of the experiment: inhibitors of mouse TRPC4 channel, confirmation, cell-based, Fluo4, HEK293 TRPC4beta/mu-opioid (AID 2636). The note with it: DAMGO, Fluo4 calcium flux, at 10 µM; stronger effect = higher value.
For experiment [6] the target is unchanged. Nature of the experiment: inhibitors of mouse TRPC4 channel, confirmation, cell-based, second round, Fluo4, HEK293 TRPC4beta/mu-opioid, 1 µM (AID 2637;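 active means calcium signal ratio cut to more than 3 SD under the fully stimulated control mean yet still positive, in both repeats and the primary screen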). The note with it: Fluo4 calcium flux, DAMGO, at 1 µM; stronger effect = higher value.
Experiment [7] has the same target. Nature of the experiment: TRPC4 positive allosteric modulators, dose response, cell-based, HEK293 TRPC4/mu-opioid, Fluo-4 calcium, EC20 DAMGO (AID 434941;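 active means earlier screen potentiator hit that boosts the TRPC4 ion channel at some dose, with a dose response; inactive means no potentiation, no dose response, or not a prior hit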;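 further: calcium entry triggered by an EC20 dose of DAMGO at the co-expressed mu-opioid receptor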).
Experiment [8] shares this target. Nature of the experiment: mouse TRPC4 channel inhibitors, dose response, cell-based, HEK293 TRPC4/mu-opioid, Fluo-4 calcium (AID 434942;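 active means primary screen inhibitor hit that blocks the TRPC4 channel at some tested dose, yielding a dose curve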).
Experiment [9] has as its target Short transient receptor potential channel 6 (Mus musculus) (UniProt Q61143). The experiment is described as follows: inhibition of mouse TRPC6 channel, confirmation, selectivity assay for TRPC4 inhibitor project, cell-based, HEK293, membrane potential dye, duplicate (AID 434948;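 active means active in primary screen and both duplicates, each dropping signal beyond three positive-control SD with fluorescence still positive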). The note with it: HEK293 TRPC6, membrane potential dye fluorescence, at 10 µM, stimulated with maximal-effect acetylcholine; stronger effect = higher value.

For experiment [10] the target is unchanged. The experiment is described as follows: activation of mouse TRPC6 channel, confirmation, selectivity assay for TRPC4 activator project, cell-based, HEK293, membrane potential dye, duplicate (AID 434950;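 active means membrane potential signal rise above negative control mean plus 3 SD in both duplicates, also active in the earlier TRPC4 screen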;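 on activation: 0% = buffer only wells and 100% = acetylcholine maximal-effect wells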). The conditions noted are these: HEK293 TRPC6, membrane potential fluorescence, at 10 µM; stronger effect = higher value.
The target is the same in experiment [11]. Nature of the experiment: TRPC6 potentiation by TRPC4 potentiator hits, confirmation, selectivity assay for TRPC4 potentiator project, HEK293 cells, membrane potential dye, duplicate (AID 434952;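 active means compound raising the membrane signal above positive-control mean plus 3 SD in both repeats, and a primary screen hit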). The conditions noted are these: HEK293 TRPC6, membrane potential dye fluorescence, at 10 µM, maximal acetylcholine added after compound; stronger effect = higher value.
Experiment [12] addresses Short transient receptor potential channel 4 (Mus musculus) (UniProt Q9QUQ5). The experiment is described as follows: calcium flux activators in TRPC4/5HT1a cells, counter-screen for TRPC4 activator project, cell-based, second counter screen, HEK293 TRPC4/5HT1a, Fluo-4 (AID 434977;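 active means calcium signal rise above buffer-control mean plus 5 SD in both duplicates, and also a hit in the primary screen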;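 on activation: plate controls were assay buffer for no effect and maximal serotonin response for full effect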). The conditions noted are these: Fluo-4 calcium flux, at 10 µM; stronger effect = higher value.
Experiment [13] in a line: calcium flux inhibitors in TRPC4/5HT1a cells, confirmation, counter-screen for TRPC4 inhibitor project, cell-based, second counter screen, HEK293 TRPC4/5HT1a, Fluo-4 (AID 434978;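 active means primary screen active whose calcium signal fell more than 3 SD beyond the full-serotonin control mean in both duplicate plates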;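 further: serotonin given first at submaximal then at maximal dose after compound preincubation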). The conditions noted are these: Fluo-4 calcium flux, at 10 µM, serotonin added to trigger calcium flux; stronger effect = higher value.
Experiment [14] deals with TRPC4 (mouse), co-expressed with 5HT1a in HEK293. Nature of the experiment: calcium flux potentiators in TRPC4/5HT1a cells, confirmation, counter-screen for TRPC4 potentiator project, cell-based, second counter screen, HEK293 TRPC4/5HT1a, Fluo-4 (AID 434979;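 active means signal rise over 3 SD above mean of control wells given weak agonist, in both repeats and first screen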). The note with it: Fluo-4 calcium flux, at 10 µM, serotonin added at its EC20 dose; stronger effect = higher value.
Experiment [15] is described as follows: calcium flux activation in mu-opioid HEK293 cells, confirmation, counter-screen for TRPC4 activator project, cell-based, HEK293 mu-opioid receptor line (AID 449723;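 active means hit in primary screen, with calcium signal over 5 SD above buffer well mean in both duplicates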;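 further: counter screen cells carry the mu-opioid receptor alone and lack TRPC4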). The conditions noted are these: Fluo-4 calcium fluorescence, at 10 µM; stronger effect = higher value.
A short description of experiment [16]: calcium flux enhancement in mu-opioid HEK293 cells, confirmation, counter-screen for TRPC4 allosteric potentiator project, cell-based, HEK293 mu-opioid receptor line (AID 449724;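 active means calcium signal rise more than 3 SD above the low-dose agonist control mean, in both duplicate plates and the primary screen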;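 further: HEK293 cells carrying mu-opioid receptor only with no TRPC4 channel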). The note with it: Fluo-4 calcium flux, at 10 µM, compound added before EC20 DAMGO stimulus; stronger effect = higher value.

For part of these data: Results with a measured potency or affinity are listed apart. Active and inactive are the calls of the source.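 How the source made its calls, unless noted: active means calcium signal cut by more than 3 SD below the full-agonist control yet still positive, in both repeats and the earlier primary screen; inactive means the rest.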

Sequence of Short transient receptor potential channel 6 (Mus musculus) (Q61143 whole entry, looked up): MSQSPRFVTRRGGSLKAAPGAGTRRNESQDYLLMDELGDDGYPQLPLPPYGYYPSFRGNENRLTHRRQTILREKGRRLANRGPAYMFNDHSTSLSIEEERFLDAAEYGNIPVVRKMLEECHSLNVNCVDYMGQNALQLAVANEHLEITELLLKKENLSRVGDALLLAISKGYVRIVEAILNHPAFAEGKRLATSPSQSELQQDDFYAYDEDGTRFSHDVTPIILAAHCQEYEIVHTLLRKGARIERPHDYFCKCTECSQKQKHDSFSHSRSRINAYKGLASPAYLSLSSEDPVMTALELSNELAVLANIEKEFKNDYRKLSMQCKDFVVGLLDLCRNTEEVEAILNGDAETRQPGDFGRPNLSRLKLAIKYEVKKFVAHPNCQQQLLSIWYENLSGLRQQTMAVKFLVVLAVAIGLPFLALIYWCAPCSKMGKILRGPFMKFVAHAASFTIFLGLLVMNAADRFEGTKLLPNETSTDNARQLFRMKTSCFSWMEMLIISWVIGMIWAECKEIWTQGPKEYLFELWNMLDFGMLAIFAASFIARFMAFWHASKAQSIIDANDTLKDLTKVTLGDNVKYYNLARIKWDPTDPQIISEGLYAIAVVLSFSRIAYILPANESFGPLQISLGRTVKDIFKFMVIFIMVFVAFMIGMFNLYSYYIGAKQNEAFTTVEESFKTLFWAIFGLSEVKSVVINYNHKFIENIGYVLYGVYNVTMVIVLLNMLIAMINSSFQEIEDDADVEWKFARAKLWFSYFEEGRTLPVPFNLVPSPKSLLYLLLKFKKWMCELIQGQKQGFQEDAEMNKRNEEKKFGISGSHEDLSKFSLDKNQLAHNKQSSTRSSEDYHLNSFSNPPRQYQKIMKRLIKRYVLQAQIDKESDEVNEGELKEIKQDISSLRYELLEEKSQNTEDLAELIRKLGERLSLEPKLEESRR
Sequence of Short transient receptor potential channel 4 (Mus musculus) (Q9QUQ5 whole entry, looked up): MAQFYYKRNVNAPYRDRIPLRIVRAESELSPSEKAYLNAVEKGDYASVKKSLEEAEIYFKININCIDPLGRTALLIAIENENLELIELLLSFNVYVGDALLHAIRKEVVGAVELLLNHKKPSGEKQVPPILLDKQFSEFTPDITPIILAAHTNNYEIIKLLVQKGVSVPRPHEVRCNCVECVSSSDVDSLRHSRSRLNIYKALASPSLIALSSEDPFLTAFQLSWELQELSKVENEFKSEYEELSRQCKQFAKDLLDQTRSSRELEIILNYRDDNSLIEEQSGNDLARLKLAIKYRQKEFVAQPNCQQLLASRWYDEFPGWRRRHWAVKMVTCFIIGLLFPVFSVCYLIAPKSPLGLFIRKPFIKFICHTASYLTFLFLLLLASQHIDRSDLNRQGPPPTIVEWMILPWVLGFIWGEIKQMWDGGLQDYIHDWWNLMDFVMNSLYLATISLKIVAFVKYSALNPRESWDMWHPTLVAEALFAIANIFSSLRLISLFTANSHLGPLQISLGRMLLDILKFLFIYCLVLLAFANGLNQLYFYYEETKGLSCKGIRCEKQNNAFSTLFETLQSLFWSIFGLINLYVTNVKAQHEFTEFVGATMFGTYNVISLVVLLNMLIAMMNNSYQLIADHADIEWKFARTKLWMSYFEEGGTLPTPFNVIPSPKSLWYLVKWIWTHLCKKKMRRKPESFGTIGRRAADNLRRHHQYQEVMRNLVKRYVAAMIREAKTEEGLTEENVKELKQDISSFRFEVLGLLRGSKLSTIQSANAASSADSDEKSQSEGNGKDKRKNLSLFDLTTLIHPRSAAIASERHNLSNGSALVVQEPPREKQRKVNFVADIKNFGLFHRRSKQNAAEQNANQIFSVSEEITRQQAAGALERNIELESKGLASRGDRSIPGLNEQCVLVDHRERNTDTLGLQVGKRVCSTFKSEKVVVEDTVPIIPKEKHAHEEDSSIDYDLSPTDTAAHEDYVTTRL

For the compound `O=S(=O)(c1ccccc1)c1nnn2c1nc(NC1CCN(Cc3ccccc3)CC1)c1cc(Cl)ccc12`, the activation in [1] was 64% (active). Also, the outcome in experiment [2], in experiment [3], in experiment [4], in experiment [5], in experiment [6] and in experiment [7] was inactive. The outcome in [8], in experiment [9], in experiment [10], in experiment [11], in experiment [12] and in [13] was inactive. The outcome in experiment [14], in experiment [15] and in [16] was inactive.

As to `Cc1ccc(C)c(OCCCCn2ccnc2)c1`, the activation in experiment [1] was 111% (active); in experiment [10] it was 58.5% (active); in experiment [12] it was 14.7% (active). The outcome in [2], in experiment [3], in [4], in [5], in experiment [6] and in [7] was inactive. In addition, the result in [8], in experiment [9], in [11], in [13], in experiment [14] and in experiment [15] was inactive. The result in experiment [16] was inactive.

As to `Cc1cc(C)n(-c2nc(SCCN(C)C)c3c4c(sc3n2)CCCC4)n1`, in experiment [1], the activation was 162% (active). For the same compound, the outcome in experiment [2], in experiment [3], in [4], in [5], in experiment [6] and in experiment [7] was inactive. Also, the result in experiment [8], in experiment [9], in experiment [10], in [11], in [12] and in experiment [13] was inactive. Further, the result in experiment [14], in experiment [15] and in [16] was inactive.

For the compound `COC(=O)c1ccccc1N=Nc1c(N)[nH][nH]c1=O`, the activation in experiment [1] was 87% (active); in experiment [12], 51.2% (active). For the same compound, the result in experiment [2], in experiment [5], in [6], in [7], in experiment [8] and in [9] was inactive. The result in experiment [10], in experiment [11], in [13], in experiment [15] and in experiment [16] was inactive. Moreover, the potentiation in experiment [3] was 69% (active); in [4], 54% (active); in [14], 46.3% (active).

Turning to `c1ccc2c(c1)CCN(c1ncnc3c1[nH]c1ccccc13)C2`, the outcome in experiment [1], in experiment [2], in experiment [3], in experiment [4], in [5] and in [6] was inactive. Besides, the outcome in [7], in experiment [8], in [9], in experiment [10], in experiment [11] and in [12] was inactive. In addition, the result in experiment [13], in experiment [14], in experiment [15] and in [16] was inactive.

Regarding `CC1CCCCN1S(=O)(=O)c1ccc(C(=O)N(CCCN(C)C)c2nc3ccc(Br)cc3s2)cc1` (stereo not given), the outcome in [1], in experiment [2], in experiment [3], in experiment [4], in [5] and in experiment [6] was inactive. Moreover, the outcome in experiment [7], in experiment [8], in experiment [9], in experiment [10], in experiment [11] and in experiment [13] was inactive. Also, the result in [14] and in [16] was inactive. Also, the activation in [12] is 21% (active); in experiment [15], 14.9% (active).

For the compound `COc1ccccc1N1CCN(C(c2cccs2)C(C)NC(=O)c2cccs2)CC1` (stereo not given), the outcome in experiment [1], in [2], in experiment [3], in experiment [4], in experiment [5] and in experiment [6] was inactive. Moreover, the outcome in experiment [7], in experiment [8], in [9], in experiment [11], in experiment [12] and in experiment [13] was inactive. In addition, the result in experiment [14], in [15] and in [16] was inactive. Also, the activation in experiment [10] is 23.5% (active).

`CCn1c(N2CCN(Cc3ccc([N+](=O)[O-])cc3)CC2)nc2ccccc21`: the activation was 100% (active) in experiment [1], 83% (active) in experiment [2] and 22% (active) in [12]. For the same compound, the outcome in experiment [3], in [4], in experiment [5], in [6], in [7] and in experiment [8] was inactive. Moreover, the call in experiment [9], in experiment [10], in experiment [11], in [13], in experiment [15] and in experiment [16] was inactive. Moreover, the potentiation in [14] is 18.3% (active).

As to `COc1ccc(C(CNCC(=O)Nc2ccccc2F)N(C)C)cc1` (stereo not given), the outcome in experiment [1], in experiment [3], in experiment [4], in experiment [5], in experiment [6] and in [7] was inactive. Moreover, the outcome in experiment [8], in experiment [9], in experiment [11], in experiment [12], in [13] and in experiment [14] was inactive. In addition, the outcome in [15] and in experiment [16] was inactive. Besides, the figures for the activation in [2] and in [10] were 105% (active) and 59% (active), respectively.

With `CN(C)C(CNc1ncnc2sc3c(c12)CCCC3)c1ccco1` (stereo not given), the activation in experiment [1] was 110% (active). The outcome in experiment [2], in [3], in experiment [4], in experiment [5], in [6] and in experiment [7] was inactive. For the same compound, the result in [8], in experiment [9], in [10], in [11], in experiment [12] and in experiment [13] was inactive. For the same compound, the result in experiment [14], in [15] and in experiment [16] was inactive.

In the case of `O=C(NNC(=S)NC(=O)C12CC3CC(CC(C3)C1)C2)c1ccncc1`, the activation was 192% (active) in experiment [1], 126% (active) in [12] and 44.2% (active) in [15]. Besides, the outcome in experiment [2], in experiment [3], in experiment [4], in [5], in [6] and in experiment [7] was inactive. Moreover, the outcome in experiment [8], in [9], in experiment [10], in experiment [11], in experiment [13] and in experiment [14] was inactive. Further, the outcome in experiment [16] was inactive.

Turning to `Cc1onc(-c2c(F)cccc2Cl)c1C(=O)N1CCN(c2ncc(Br)cn2)CC1`, the activation is 109% (active) in experiment [1], 42.5% (active) in [10] and 37.9% (active) in experiment [12]. Also, the outcome in [2], in experiment [3], in experiment [4], in [5], in experiment [6] and in experiment [7] was inactive. The result in experiment [8], in [9], in experiment [11], in [13], in experiment [14] and in [15] was inactive. Besides, in experiment [16], the result was inactive.

Regarding `CC(=O)Nc1ccc(CN2CCCC(C(=O)c3ccc(C(F)(F)F)cc3)C2)cc1` (stereo not given), the activation in experiment [1] is 358% (active); in experiment [2], 86% (active); in experiment [10], 37.5% (active); in [12] it was 40.5% (active). The outcome in experiment [3], in experiment [4], in experiment [5], in experiment [6], in experiment [7] and in experiment [8] was inactive. The result in [9], in experiment [11], in [13], in [14], in [15] and in experiment [16] was inactive.

As for `Cn1c(-c2cccc3ccccc23)n[nH]c1=S`, the activation in experiment [1] is 117% (active); in experiment [2] it was 97% (active); in [12] it was 30.5% (active). Further, the outcome in experiment [3], in [4], in experiment [5], in experiment [6], in experiment [7] and in [8] was inactive. The call in [9], in [10], in [11], in experiment [13], in [14] and in experiment [15] was inactive. Moreover, the result in experiment [16] was inactive.

As for `COc1ccc(C(=O)NC(=S)NNC(=O)c2c(-c3ccccc3)noc2C)cc1`, the activation in [1] is 100% (active); in experiment [10] it was 28.5% (active); in [12], 105% (active); in experiment [15], 28.5% (active). Also, the outcome in experiment [2], in experiment [3], in experiment [4], in [5], in [6] and in experiment [7] was inactive. Moreover, the outcome in experiment [8], in experiment [9], in [11], in experiment [13], in experiment [14] and in experiment [16] was inactive.

Values taken from PubChem BioAssay.
